According to article PMC4081100, “A DNA-binding-site landscape and regulatory network analysis for NAC transcription factors in Arabidopsis thaliana”:

Legend:
Assay in all cases: universal protein binding microarray (PBM); transcription factors of Arabidopsis thaliana; high values mean tight binding
GST-ANAC092(1-176) = biological target: T1, GST-ANAC092(1-176) (Arabidopsis thaliana, UniProt Q9FKA0 1-176); conditions: protein: recombinant; tags: GST; chain copies: 2; dsDNA, one strand shown
T1 sequence: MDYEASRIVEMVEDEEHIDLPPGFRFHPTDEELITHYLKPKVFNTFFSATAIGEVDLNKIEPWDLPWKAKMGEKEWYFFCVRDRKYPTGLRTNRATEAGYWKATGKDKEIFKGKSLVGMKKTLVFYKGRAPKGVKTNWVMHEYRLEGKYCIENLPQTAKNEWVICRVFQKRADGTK
Summary of the method: (§1)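 GST-tagged proteins (NAC-domain, full-length or DNA-binding-domain) were induced in cells, with zinc acetate supplied for zinc-finger proteins, then purified on glutathione–Sepharose 4B. Each was tested in duplicate at 200 to 500 nM final on custom all-10-mer Agilent 4 × 180K arrays rendered double-stranded by primer extension. The binding value is the normalised enrichment score (E-score) across gapped and ungapped 8-mers.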

GST-NTL6(1-168) = GST-NTL6(1-168) (Arabidopsis thaliana, UniProt Q9SCK6 1-168); conditions: protein: recombinant; tags: GST; chain copies: 2; dsDNA, one strand shown
Summary of the method: as §1

GST-ANAC019 NAC domain = biological target: T2, GST-ANAC019 NAC domain (Arabidopsis thaliana, UniProt Q9C932 14-162); conditions: protein: recombinant; tags: GST; chain copies: 2; dsDNA, one strand shown
T2 sequence: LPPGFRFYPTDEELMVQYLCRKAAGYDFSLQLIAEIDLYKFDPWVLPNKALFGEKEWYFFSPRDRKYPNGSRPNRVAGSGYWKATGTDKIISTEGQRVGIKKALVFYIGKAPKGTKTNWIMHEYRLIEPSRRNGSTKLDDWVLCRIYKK
Summary of the method: as §1

GST-ANAC055(1-171) = biological target: T3, GST-ANAC055(1-171) (Arabidopsis thaliana, UniProt Q9LDY8 1-171); conditions: protein: recombinant; tags: GST; chain copies: 2; dsDNA, one strand shown
T3 sequence: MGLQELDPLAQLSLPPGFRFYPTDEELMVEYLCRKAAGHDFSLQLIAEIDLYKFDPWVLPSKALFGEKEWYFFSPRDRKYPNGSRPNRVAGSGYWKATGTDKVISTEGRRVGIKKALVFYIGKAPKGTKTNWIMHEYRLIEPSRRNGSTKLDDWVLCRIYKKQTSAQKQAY
Summary of the method: as §1

GST-ATAF1 NAC domain = biological target: T4, GST-ATAF1 NAC domain (Arabidopsis thaliana, UniProt Q39013 7-158); conditions: protein: recombinant; tags: GST; chain copies: 2; dsDNA, one strand shown
T4 sequence: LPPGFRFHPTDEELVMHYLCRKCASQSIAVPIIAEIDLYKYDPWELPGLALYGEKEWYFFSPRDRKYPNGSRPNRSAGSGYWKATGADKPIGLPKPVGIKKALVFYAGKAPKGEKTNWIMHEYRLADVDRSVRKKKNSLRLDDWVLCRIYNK
Summary of the method: as §1

[1] = biological target: T5, GST-ANAC092(1-285) full length (Arabidopsis thaliana, UniProt Q9FKA0 1-285); conditions: protein: recombinant; tags: GST; chain copies: 2; dsDNA, one strand shown
T5 sequence: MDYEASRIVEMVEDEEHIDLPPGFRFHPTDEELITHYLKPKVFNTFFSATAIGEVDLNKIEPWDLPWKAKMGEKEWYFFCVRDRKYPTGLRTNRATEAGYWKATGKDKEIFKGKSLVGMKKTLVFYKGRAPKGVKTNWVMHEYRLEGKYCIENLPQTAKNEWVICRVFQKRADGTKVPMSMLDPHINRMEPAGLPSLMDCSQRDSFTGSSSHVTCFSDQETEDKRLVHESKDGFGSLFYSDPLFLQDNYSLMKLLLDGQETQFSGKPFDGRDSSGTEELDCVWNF
Summary of the method: as §1

GST-NST2(1-184) = biological target: T6, GST-NST2(1-184) (Arabidopsis thaliana, UniProt Q9M274 1-184); conditions: protein: recombinant; tags: GST; chain copies: 2; dsDNA, one strand shown
T6 sequence: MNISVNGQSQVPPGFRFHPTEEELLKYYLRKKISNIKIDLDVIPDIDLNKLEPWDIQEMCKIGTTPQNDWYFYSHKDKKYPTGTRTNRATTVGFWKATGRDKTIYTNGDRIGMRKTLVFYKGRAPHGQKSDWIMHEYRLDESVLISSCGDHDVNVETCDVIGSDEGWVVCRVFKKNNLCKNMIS
Summary of the method: as §1

GST-SND1(1-203) = biological target: T7, GST-SND1(1-203) (Arabidopsis thaliana, UniProt Q9LPI7 1-203); conditions: protein: recombinant; tags: GST; chain copies: 2; dsDNA, one strand shown
T7 sequence: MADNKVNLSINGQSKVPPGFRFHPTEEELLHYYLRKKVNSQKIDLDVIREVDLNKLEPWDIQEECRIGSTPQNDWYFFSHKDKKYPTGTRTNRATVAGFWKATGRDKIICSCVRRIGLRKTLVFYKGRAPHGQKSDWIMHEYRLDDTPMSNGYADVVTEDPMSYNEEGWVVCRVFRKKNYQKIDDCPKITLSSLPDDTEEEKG
Summary of the method: as §1

GST-VND3 NAC domain = biological target: T8, GST-VND3 NAC domain (Arabidopsis thaliana, UniProt Q9FH59 12-162); conditions: protein: recombinant; tags: GST; chain copies: 2; dsDNA, one strand shown
T8 sequence: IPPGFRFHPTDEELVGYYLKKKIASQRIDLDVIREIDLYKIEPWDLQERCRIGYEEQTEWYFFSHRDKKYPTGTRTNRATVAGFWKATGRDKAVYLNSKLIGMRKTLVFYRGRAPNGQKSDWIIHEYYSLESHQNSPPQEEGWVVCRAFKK
Summary of the method: as §1

GST-WRKY1(266-371) = GST-WRKY1(266-371) (Arabidopsis thaliana, UniProt Q9SI37 266-371); conditions: protein: recombinant; tags: GST; dsDNA, one strand shown
Summary of the method: as §1

GST-NTL8 NAC domain = biological target: T9, GST-NTL8 NAC domain (Arabidopsis thaliana, UniProt Q9XIN7 14-156); conditions: protein: recombinant; tags: GST; chain copies: 2; dsDNA, one strand shown
T9 sequence: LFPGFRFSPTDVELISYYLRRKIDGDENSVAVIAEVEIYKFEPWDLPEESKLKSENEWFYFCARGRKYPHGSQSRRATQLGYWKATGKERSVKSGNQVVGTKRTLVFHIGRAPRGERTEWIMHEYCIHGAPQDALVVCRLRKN
Summary of the method: as §1

GST-NAP(1-166) = biological target: T10, GST-NAP(1-166) (Arabidopsis thaliana, UniProt O49255 1-166); conditions: protein: recombinant; tags: GST; chain copies: 2; dsDNA, one strand shown
T10 sequence: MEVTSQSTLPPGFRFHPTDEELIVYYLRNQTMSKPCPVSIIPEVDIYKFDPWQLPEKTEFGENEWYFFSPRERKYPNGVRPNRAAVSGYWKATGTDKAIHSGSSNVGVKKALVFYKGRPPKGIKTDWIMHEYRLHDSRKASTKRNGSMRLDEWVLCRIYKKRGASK
Summary of the method: as §1

GST-VND7 NAC domain = biological target: T11, GST-VND7 NAC domain (Arabidopsis thaliana, UniProt Q9C8W9 9-158); conditions: protein: recombinant; tags: GST; chain copies: 2; dsDNA, one strand shown
T11 sequence: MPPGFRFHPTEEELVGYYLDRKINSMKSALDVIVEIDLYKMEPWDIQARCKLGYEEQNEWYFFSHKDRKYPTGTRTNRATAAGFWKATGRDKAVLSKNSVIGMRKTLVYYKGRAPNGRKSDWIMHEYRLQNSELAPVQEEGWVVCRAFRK
Summary of the method: as §1

GST-WRKY1(266-371), sequence (Q9SI37 266-371): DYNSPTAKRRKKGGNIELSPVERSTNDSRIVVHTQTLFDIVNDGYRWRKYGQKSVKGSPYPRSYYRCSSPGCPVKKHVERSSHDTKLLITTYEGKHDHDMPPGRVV
GST-NTL6(1-168), sequence (Q9SCK6 1-168): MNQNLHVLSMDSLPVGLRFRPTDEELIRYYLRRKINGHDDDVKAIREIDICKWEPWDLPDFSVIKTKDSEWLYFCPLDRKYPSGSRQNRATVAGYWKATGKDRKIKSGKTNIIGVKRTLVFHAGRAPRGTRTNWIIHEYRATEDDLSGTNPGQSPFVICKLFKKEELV

Sequence	binding signal (GST-ANAC092(1-176))	binding signal (GST-NTL6(1-168))	binding signal (GST-ANAC019 NAC domain)	binding signal (GST-ANAC055(1-171))	binding signal (GST-ATAF1 NAC domain)	binding signal [1]	binding signal (GST-NST2(1-184))	binding signal (GST-SND1(1-203))	binding signal (GST-VND3 NAC domain)	binding signal (GST-WRKY1(266-371))	binding signal (GST-NTL8 NAC domain)	binding signal (GST-NAP(1-166))	binding signal (GST-VND7 NAC domain)
CACTCAAC	0.4 E-score	0.0871 E-score	0.151 E-score	0.139 E-score	0.0909 E-score	0.424 E-score	0.237 E-score	0.243 E-score	0.089 E-score				
GTCAAGTA				0.0988 E-score	0.136 E-score	0.186 E-score		0.0698 E-score	0.137 E-score	0.417 E-score			
ACACTCCA	0.398 E-score		0.0899 E-score	0.15 E-score	0.17 E-score	0.429 E-score	0.226 E-score	0.278 E-score	0.0605 E-score				
AAGGAATC	0.172 E-score	0.42 E-score			0.0816 E-score	0.251 E-score	0.0867 E-score	0.292 E-score	0.0823 E-score		0.328 E-score		
GTCAATTA				0.0852 E-score	0.202 E-score	0.159 E-score	0.147 E-score	0.122 E-score	0.104 E-score	0.42 E-score			
GTTTCCTA	0.118 E-score	0.0734 E-score	0.158 E-score	0.133 E-score	0.212 E-score	0.179 E-score	0.169 E-score	0.106 E-score	0.179 E-score		0.404 E-score	0.118 E-score	
GCTAAGTA		0.429 E-score						0.121 E-score	0.0851 E-score			0.0551 E-score	
AAGGAATG	0.153 E-score	0.422 E-score	0.0613 E-score	0.0506 E-score	0.07 E-score	0.115 E-score	0.196 E-score	0.227 E-score		0.0844 E-score	0.293 E-score		0.0905 E-score
GTCAAAAC					0.178 E-score	0.11 E-score		0.148 E-score	0.176 E-score	0.447 E-score	0.0569 E-score	0.111 E-score	
ACGTTATC	0.384 E-score			0.0511 E-score	0.17 E-score	0.431 E-score	0.299 E-score	0.423 E-score	0.208 E-score			0.162 E-score	
CCAAGCAA	0.31 E-score	0.309 E-score	0.147 E-score	0.0877 E-score	0.0528 E-score	0.356 E-score	0.295 E-score	0.405 E-score	0.119 E-score		0.0676 E-score		
CAGGGAAA	0.141 E-score	0.0693 E-score	0.115 E-score			0.102 E-score		0.0967 E-score	0.0593 E-score		0.407 E-score		
GTCAACAA		0.0834 E-score		0.163 E-score	0.191 E-score	0.136 E-score	0.101 E-score	0.177 E-score		0.478 E-score	0.0573 E-score	0.075 E-score	0.07 E-score
TCCGTCAA			0.0961 E-score					0.063 E-score	0.105 E-score	0.412 E-score			
AGGGAAAC	0.0845 E-score	0.115 E-score	0.0754 E-score		0.0887 E-score	0.071 E-score		0.0839 E-score	0.0608 E-score		0.482 E-score	0.14 E-score	
